From PubChem BioAssay AID652234 (Broad Institute, 2013)
Calls of active or inactive are those of the source. No rule for the calls is given here.

Target: Ubiquitin carboxyl-terminal hydrolase 9X (Homo sapiens) (UniProt Q93008)
Test: USP9X direct binding, late-stage follow-up, orthogonal assay, biophysical, surface plasmon resonance (AID 652234)
Settings: Recombinant USP9X, SPR Biacore T200, RU; at 100 µM (top of the series)

Chain of Ubiquitin carboxyl-terminal hydrolase 9X (Homo sapiens) (Q93008 whole entry, looked up): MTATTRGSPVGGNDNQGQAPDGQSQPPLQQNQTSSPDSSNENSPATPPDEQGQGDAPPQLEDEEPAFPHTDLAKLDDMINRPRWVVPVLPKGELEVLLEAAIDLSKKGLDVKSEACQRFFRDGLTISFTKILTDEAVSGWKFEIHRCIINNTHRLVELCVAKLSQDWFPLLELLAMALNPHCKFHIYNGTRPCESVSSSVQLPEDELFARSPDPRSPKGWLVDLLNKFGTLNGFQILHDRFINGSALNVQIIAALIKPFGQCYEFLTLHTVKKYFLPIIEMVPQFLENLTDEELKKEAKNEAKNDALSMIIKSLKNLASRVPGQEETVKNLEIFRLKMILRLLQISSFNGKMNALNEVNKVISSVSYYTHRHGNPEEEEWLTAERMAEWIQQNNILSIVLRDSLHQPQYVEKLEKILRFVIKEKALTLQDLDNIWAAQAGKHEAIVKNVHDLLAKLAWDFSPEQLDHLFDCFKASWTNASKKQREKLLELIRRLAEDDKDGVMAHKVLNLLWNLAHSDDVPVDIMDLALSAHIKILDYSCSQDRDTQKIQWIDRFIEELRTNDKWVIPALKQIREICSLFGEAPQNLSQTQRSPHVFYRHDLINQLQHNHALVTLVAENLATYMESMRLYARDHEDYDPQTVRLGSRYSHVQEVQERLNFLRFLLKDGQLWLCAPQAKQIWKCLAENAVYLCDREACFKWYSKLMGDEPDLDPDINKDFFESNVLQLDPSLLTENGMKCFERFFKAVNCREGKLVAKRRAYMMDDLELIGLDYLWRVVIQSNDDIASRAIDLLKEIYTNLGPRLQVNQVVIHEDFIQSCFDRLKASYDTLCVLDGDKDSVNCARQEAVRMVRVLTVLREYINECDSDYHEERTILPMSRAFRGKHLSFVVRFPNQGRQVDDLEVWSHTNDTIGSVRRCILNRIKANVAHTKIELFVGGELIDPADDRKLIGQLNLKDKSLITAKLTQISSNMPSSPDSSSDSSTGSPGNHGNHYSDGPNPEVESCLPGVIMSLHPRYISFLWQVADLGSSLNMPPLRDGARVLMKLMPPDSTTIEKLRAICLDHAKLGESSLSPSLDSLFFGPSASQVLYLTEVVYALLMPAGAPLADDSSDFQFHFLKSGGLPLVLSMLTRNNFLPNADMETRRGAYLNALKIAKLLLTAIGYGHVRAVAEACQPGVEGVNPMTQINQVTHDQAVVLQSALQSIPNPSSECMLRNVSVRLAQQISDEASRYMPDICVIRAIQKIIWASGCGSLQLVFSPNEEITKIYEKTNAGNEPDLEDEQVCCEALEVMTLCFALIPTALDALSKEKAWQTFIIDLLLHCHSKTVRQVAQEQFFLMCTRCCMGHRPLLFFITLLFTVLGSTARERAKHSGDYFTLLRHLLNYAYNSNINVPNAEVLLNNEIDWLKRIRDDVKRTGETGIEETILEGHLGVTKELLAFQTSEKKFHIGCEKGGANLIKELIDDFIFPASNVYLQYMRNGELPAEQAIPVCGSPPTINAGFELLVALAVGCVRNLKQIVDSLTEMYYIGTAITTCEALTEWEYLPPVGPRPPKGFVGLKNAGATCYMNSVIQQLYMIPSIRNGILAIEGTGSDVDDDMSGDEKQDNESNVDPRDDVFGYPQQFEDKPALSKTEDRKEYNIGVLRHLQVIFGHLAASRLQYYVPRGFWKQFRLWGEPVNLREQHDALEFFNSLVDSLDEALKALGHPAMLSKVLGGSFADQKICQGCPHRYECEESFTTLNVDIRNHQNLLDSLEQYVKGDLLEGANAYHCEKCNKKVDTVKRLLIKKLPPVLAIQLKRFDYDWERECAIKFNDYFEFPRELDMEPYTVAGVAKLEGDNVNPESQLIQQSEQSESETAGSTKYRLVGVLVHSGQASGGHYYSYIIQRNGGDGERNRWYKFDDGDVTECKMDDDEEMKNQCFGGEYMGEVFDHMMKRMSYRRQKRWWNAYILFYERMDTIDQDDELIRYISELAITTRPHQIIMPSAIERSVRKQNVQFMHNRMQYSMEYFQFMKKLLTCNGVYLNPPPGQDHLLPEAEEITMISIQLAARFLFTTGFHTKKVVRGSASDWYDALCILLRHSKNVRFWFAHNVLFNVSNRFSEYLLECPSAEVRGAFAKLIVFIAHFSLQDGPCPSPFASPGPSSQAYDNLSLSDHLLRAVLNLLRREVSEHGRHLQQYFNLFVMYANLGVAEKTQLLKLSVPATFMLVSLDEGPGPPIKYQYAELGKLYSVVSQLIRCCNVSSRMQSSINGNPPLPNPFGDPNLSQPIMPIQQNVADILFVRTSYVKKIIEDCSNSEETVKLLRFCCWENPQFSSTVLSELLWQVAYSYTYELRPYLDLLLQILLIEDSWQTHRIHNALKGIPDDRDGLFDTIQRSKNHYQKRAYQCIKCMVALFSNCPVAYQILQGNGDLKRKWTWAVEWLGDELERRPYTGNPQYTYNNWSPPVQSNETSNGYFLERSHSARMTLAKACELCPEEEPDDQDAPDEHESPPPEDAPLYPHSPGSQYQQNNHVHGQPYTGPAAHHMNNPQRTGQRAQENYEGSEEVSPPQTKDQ

C[C@@H]1CN([C@@H](C)CO)C(=O)c2cccc(NC(=O)Nc3cccc4ccccc34)c2O[C@H]1CN(C)S(=O)(=O)c1ccc2c(c1)OCCO2
binding signal (RU), higher = more binding: 11.2 (active)
